Reference: the supplement of paper PMC7765376
Counter-ions that a name gives are not always drawn. Over roughly 1,500 compounds, “Excess HSA synergy score (sum over dose matrix of excess over highest single agent)” has its median near 43; the lowest 2% begin near -900. The list comes from a sample in which the lowest values are over-represented; it also holds similar structures and randomly drawn compounds.

Test system: PEO-1
Assay: Excess HSA synergy score (sum over dose matrix of excess over highest single agent) (score (summed % response)); higher = less synergy / more antagonism (negative = synergy)
Conditions: 72 h, read-out: viability/apoptosis luminescence (CellTiter-Glo or Caspase3-Glo / not stated per table)
[1] = matrix design: 6x6, 5-fold dilutions (primary screen)
[2] = matrix design: 10x10, 9-step dilutions (confirmatory)

Row | Compound | Excess HSA synergy score [1] | Excess HSA synergy score [2]
1 | Cn1cc(C[C@@H](N)C(=O)O)c2ccccc21 [Indoximod] + CC[C@H](NC(=O)[C@H](C)NC)C(=O)N1C[C@@H](O)C[C@H]1Cc1c(-c2[nH]c3cc(F)ccc3c2C[C@@H]2C[C@H](O)CN2C(=O)[C@H](CC)NC(=O)[C@H](C)NC)[nH]c2cc(F)ccc12 [Birinapant] | 168 | –
2 | Cn1cc(CNCC2CCN(c3ncc(C(=O)NO)cn3)CC2)c2ccccc21 [Quisinostat] + CC[C@H](NC(=O)[C@H](C)NC)C(=O)N1C[C@@H](O)C[C@H]1Cc1c(-c2[nH]c3cc(F)ccc3c2C[C@@H]2C[C@H](O)CN2C(=O)[C@H](CC)NC(=O)[C@H](C)NC)[nH]c2cc(F)ccc12 [Birinapant] | -161 | -1370
3 | Cc1ccc(-c2ncn(-c3ccc(Nc4nccc(-c5cccc(N6CCOCC6)c5)n4)cc3)n2)cn1 + CC[C@H](NC(=O)[C@H](C)NC)C(=O)N1C[C@@H](O)C[C@H]1Cc1c(-c2[nH]c3cc(F)ccc3c2C[C@@H]2C[C@H](O)CN2C(=O)[C@H](CC)NC(=O)[C@H](C)NC)[nH]c2cc(F)ccc12 [Birinapant] | 108 | -998
4 | NC(=O)c1cnc(-c2ccc(C3(N)CCC3)cc2)c(-c2ccccc2)c1 + CC[C@H](NC(=O)[C@H](C)NC)C(=O)N1C[C@@H](O)C[C@H]1Cc1c(-c2[nH]c3cc(F)ccc3c2C[C@@H]2C[C@H](O)CN2C(=O)[C@H](CC)NC(=O)[C@H](C)NC)[nH]c2cc(F)ccc12 [Birinapant] | 61.1 | –
5 | N#CCNC(=O)c1ccc(-c2ccnc(Nc3ccc(N4CCOCC4)cc3)n2)cc1 [Momelotinib] + CC[C@H](NC(=O)[C@H](C)NC)C(=O)N1C[C@@H](O)C[C@H]1Cc1c(-c2[nH]c3cc(F)ccc3c2C[C@@H]2C[C@H](O)CN2C(=O)[C@H](CC)NC(=O)[C@H](C)NC)[nH]c2cc(F)ccc12 [Birinapant] | -152 | –
6 | COC(=O)N[C@H](C(=O)N[C@@H](Cc1ccccc1)[C@@H](O)CN(Cc1ccc(-c2ccccn2)cc1)NC(=O)[C@@H](NC(=O)OC)C(C)(C)C)C(C)(C)C [Atazanavir sulfate] + CC[C@H](NC(=O)[C@H](C)NC)C(=O)N1C[C@@H](O)C[C@H]1Cc1c(-c2[nH]c3cc(F)ccc3c2C[C@@H]2C[C@H](O)CN2C(=O)[C@H](CC)NC(=O)[C@H](C)NC)[nH]c2cc(F)ccc12 [Birinapant] | 154 | –
7 | C=C1CC[C@@H]2[C@](C)(CO)[C@H](O)CC[C@@]2(C)[C@@H]1C/C=C1/C(=O)OC[C@H]1O [Andrographolide] + CC[C@H](NC(=O)[C@H](C)NC)C(=O)N1C[C@@H](O)C[C@H]1Cc1c(-c2[nH]c3cc(F)ccc3c2C[C@@H]2C[C@H](O)CN2C(=O)[C@H](CC)NC(=O)[C@H](C)NC)[nH]c2cc(F)ccc12 [Birinapant] | 12.7 | –
8 | COc1ccc(C(C)=O)c(O)c1 [Paeonol] + CC[C@H](NC(=O)[C@H](C)NC)C(=O)N1C[C@@H](O)C[C@H]1Cc1c(-c2[nH]c3cc(F)ccc3c2C[C@@H]2C[C@H](O)CN2C(=O)[C@H](CC)NC(=O)[C@H](C)NC)[nH]c2cc(F)ccc12 [Birinapant] | 176 | –
9 | COc1cc([C@@H]2c3cc4c(cc3[C@@H](O[C@@H]3O[C@@H]5CO[C@@H](c6cccs6)O[C@H]5[C@H](O)[C@H]3O)[C@H]3COC(=O)[C@H]23)OCO4)cc(OC)c1O [Teniposide] + CC[C@H](NC(=O)[C@H](C)NC)C(=O)N1C[C@@H](O)C[C@H]1Cc1c(-c2[nH]c3cc(F)ccc3c2C[C@@H]2C[C@H](O)CN2C(=O)[C@H](CC)NC(=O)[C@H](C)NC)[nH]c2cc(F)ccc12 [Birinapant] | -151 | -1360
10 | COc1cc([C@@H]2c3cc4c(cc3[C@@H](O[C@@H]3O[C@@H]5CO[C@@H](C)O[C@H]5[C@H](O)[C@H]3O)[C@H]3COC(=O)[C@H]23)OCO4)cc(OC)c1O [Etoposide] + CC[C@H](NC(=O)[C@H](C)NC)C(=O)N1C[C@@H](O)C[C@H]1Cc1c(-c2[nH]c3cc(F)ccc3c2C[C@@H]2C[C@H](O)CN2C(=O)[C@H](CC)NC(=O)[C@H](C)NC)[nH]c2cc(F)ccc12 [Birinapant] | -89.6 | –
11 | C=CC(=O)Nc1cccc(Sc2nc(Nc3ccc(N4CCN(C)CC4)cc3)ncc2Cl)c1 + CC[C@H](NC(=O)[C@H](C)NC)C(=O)N1C[C@@H](O)C[C@H]1Cc1c(-c2[nH]c3cc(F)ccc3c2C[C@@H]2C[C@H](O)CN2C(=O)[C@H](CC)NC(=O)[C@H](C)NC)[nH]c2cc(F)ccc12 [Birinapant] | 73.6 | –
12 | c1cc(-c2sc(-c3ccncc3)c(-c3ccncc3)c2-c2ccncc2)ccn1 + CC[C@H](NC(=O)[C@H](C)NC)C(=O)N1C[C@@H](O)C[C@H]1Cc1c(-c2[nH]c3cc(F)ccc3c2C[C@@H]2C[C@H](O)CN2C(=O)[C@H](CC)NC(=O)[C@H](C)NC)[nH]c2cc(F)ccc12 [Birinapant] | 153 | –
13 | COc1ccc(-c2cc3nccn3c(Nc3ncccc3C(N)=O)n2)cc1OC + CC[C@H](NC(=O)[C@H](C)NC)C(=O)N1C[C@@H](O)C[C@H]1Cc1c(-c2[nH]c3cc(F)ccc3c2C[C@@H]2C[C@H](O)CN2C(=O)[C@H](CC)NC(=O)[C@H](C)NC)[nH]c2cc(F)ccc12 [Birinapant] | 38 | –
14 | CCCS(=O)(=O)Nc1ccc(F)c(C(=O)c2c[nH]c3ncc(Cl)cc23)c1F + CC[C@H](NC(=O)[C@H](C)NC)C(=O)N1C[C@@H](O)C[C@H]1Cc1c(-c2[nH]c3cc(F)ccc3c2C[C@@H]2C[C@H](O)CN2C(=O)[C@H](CC)NC(=O)[C@H](C)NC)[nH]c2cc(F)ccc12 [Birinapant] | -164 | –
15 | C[C@@]12C[C@@]3(O)O[C@@H](O1)[C@]1(COC(=O)c4ccccc4)[C@H]3C[C@@]12O[C@@H]1O[C@H](CO)[C@@H](O)[C@H](O)[C@H]1O [Paeoniflorin] + CC[C@H](NC(=O)[C@H](C)NC)C(=O)N1C[C@@H](O)C[C@H]1Cc1c(-c2[nH]c3cc(F)ccc3c2C[C@@H]2C[C@H](O)CN2C(=O)[C@H](CC)NC(=O)[C@H](C)NC)[nH]c2cc(F)ccc12 [Birinapant] | 211 | –
16 | Cc1[nH]c(/C=C2\C(=O)Nc3ccccc32)c(C)c1CCC(=O)O [Orantinib] + CC[C@H](NC(=O)[C@H](C)NC)C(=O)N1C[C@@H](O)C[C@H]1Cc1c(-c2[nH]c3cc(F)ccc3c2C[C@@H]2C[C@H](O)CN2C(=O)[C@H](CC)NC(=O)[C@H](C)NC)[nH]c2cc(F)ccc12 [Birinapant] | 23.6 | –
17 | Cc1nc(Nc2ncc(C(=O)Nc3c(C)cccc3Cl)s2)cc(N2CCN(CCO)CC2)n1 [Dasatinib] + CC[C@H](NC(=O)[C@H](C)NC)C(=O)N1C[C@@H](O)C[C@H]1Cc1c(-c2[nH]c3cc(F)ccc3c2C[C@@H]2C[C@H](O)CN2C(=O)[C@H](CC)NC(=O)[C@H](C)NC)[nH]c2cc(F)ccc12 [Birinapant] | -329 | -1400
18 | Nc1cccc(-c2cc3c(Oc4cccc(O)c4)ncnc3[nH]2)c1 + CC[C@H](NC(=O)[C@H](C)NC)C(=O)N1C[C@@H](O)C[C@H]1Cc1c(-c2[nH]c3cc(F)ccc3c2C[C@@H]2C[C@H](O)CN2C(=O)[C@H](CC)NC(=O)[C@H](C)NC)[nH]c2cc(F)ccc12 [Birinapant] | 63.5 | –
19 | CC(C)(C)[C@H](NC(=O)c1ccc(N)c(Cl)c1)C(=O)N1CCC[C@H]1C(=O)N[C@H](C#N)CC(=O)O + CC[C@H](NC(=O)[C@H](C)NC)C(=O)N1C[C@@H](O)C[C@H]1Cc1c(-c2[nH]c3cc(F)ccc3c2C[C@@H]2C[C@H](O)CN2C(=O)[C@H](CC)NC(=O)[C@H](C)NC)[nH]c2cc(F)ccc12 [Birinapant] | 307 | –
20 | NC1(c2ccc(-c3nc4ccn5c(=O)[nH]nc5c4cc3-c3ccccc3)cc2)CCC1 + CC[C@H](NC(=O)[C@H](C)NC)C(=O)N1C[C@@H](O)C[C@H]1Cc1c(-c2[nH]c3cc(F)ccc3c2C[C@@H]2C[C@H](O)CN2C(=O)[C@H](CC)NC(=O)[C@H](C)NC)[nH]c2cc(F)ccc12 [Birinapant] | 208 | –
21 | CN(C)C(=O)c1ccc(S(=O)(=O)c2ccc(NC(=O)[C@@](C)(O)C(F)(F)F)c(Cl)c2)cc1 + CC[C@H](NC(=O)[C@H](C)NC)C(=O)N1C[C@@H](O)C[C@H]1Cc1c(-c2[nH]c3cc(F)ccc3c2C[C@@H]2C[C@H](O)CN2C(=O)[C@H](CC)NC(=O)[C@H](C)NC)[nH]c2cc(F)ccc12 [Birinapant] | 50.1 | –
22 | CN1CCc2c(c3ccccc3n2Cc2ccc(C(=O)NO)cc2)C1 [Tubastatin A] + CC[C@H](NC(=O)[C@H](C)NC)C(=O)N1C[C@@H](O)C[C@H]1Cc1c(-c2[nH]c3cc(F)ccc3c2C[C@@H]2C[C@H](O)CN2C(=O)[C@H](CC)NC(=O)[C@H](C)NC)[nH]c2cc(F)ccc12 [Birinapant] | -71.8 | –
23 | Cc1cc(Nc2cc(N3CCN(C)CC3)nc(Sc3ccc(NC(=O)C4CC4)cc3)n2)n[nH]1 [Tozasertib] + CC[C@H](NC(=O)[C@H](C)NC)C(=O)N1C[C@@H](O)C[C@H]1Cc1c(-c2[nH]c3cc(F)ccc3c2C[C@@H]2C[C@H](O)CN2C(=O)[C@H](CC)NC(=O)[C@H](C)NC)[nH]c2cc(F)ccc12 [Birinapant] | -170 | –
24 | Cc1nc(N)sc1-c1ccnc(Nc2ccc(N3CCOCC3)cc2)n1 + CC[C@H](NC(=O)[C@H](C)NC)C(=O)N1C[C@@H](O)C[C@H]1Cc1c(-c2[nH]c3cc(F)ccc3c2C[C@@H]2C[C@H](O)CN2C(=O)[C@H](CC)NC(=O)[C@H](C)NC)[nH]c2cc(F)ccc12 [Birinapant] | 9.08 | –
